Source: PubChem BioAssay (National Center for Advancing Translational Sciences (NCATS))
Only some compounds are listed: those with a hit (about 1.1% of all), similar ones and a draw of the others.
Luc counter: counter-screen: inhibitors of Kinase-Glo firefly luciferase. Kinase-Glo luciferase, ATP luminescence, 8 min. Potency, µM (doses to about 38.3 µM), actives largely listed as inhibitors. AID 1379. Q27757. hit rate 0.28% among 200,000; note: nearly all actives have a fitted effect of over 60% in size
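Compounds were added to a substrate mix at pH 7.2 (50 mM imidazole, 10 uM ATP, within the enzyme's linear range), followed by Kinase-Glo detection reagent; luminescence was measured after 8 minutes at ambient temperature.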
NPSR antag: antagonists of human neuropeptide S receptor cAMP signaling. Q6W5P4. CHO-NPSR cells, cAMP TR-FRET, antagonist mode. Potency, µM (top dose mostly 38.3 µM), most hits filed as inhibitors. hit rate 1% among 220,000; note: nearly all actives have a fitted effect of over 50% in size
Target sequence (Q6W5P4 whole entry, looked up): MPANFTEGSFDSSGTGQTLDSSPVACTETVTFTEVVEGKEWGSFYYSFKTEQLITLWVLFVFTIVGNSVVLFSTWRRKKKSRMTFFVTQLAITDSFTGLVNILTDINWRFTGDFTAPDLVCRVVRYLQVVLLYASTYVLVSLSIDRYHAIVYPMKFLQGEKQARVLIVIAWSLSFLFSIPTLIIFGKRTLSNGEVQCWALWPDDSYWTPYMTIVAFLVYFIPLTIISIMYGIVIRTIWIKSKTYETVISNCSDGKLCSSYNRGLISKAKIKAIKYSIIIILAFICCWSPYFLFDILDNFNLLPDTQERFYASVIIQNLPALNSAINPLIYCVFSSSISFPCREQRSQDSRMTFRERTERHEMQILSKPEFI
ERK EGF block: blocks ERK signaling stimulated by EGF | HEK293-V1b, EGF-stimulated phospho-ERK AlphaScreen | Potency, µM (top dose mostly 11.5 µM), actives largely listed as inhibitors | hit rate 0.41% among 130,000; note: nearly all actives have a fitted effect of over 55% in size
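HEK293 cells stably expressing V1b receptor, serum-reduced (1% FBS) overnight, got compound for 30 min at 37C, then 25 nM EGF for 5 min. Lysate phospho-ERK read by AlphaScreen SureFire; AC50 from Hill fits.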
IMPase Li cell: cell-permeable IMPase inhibitors with lithium potentiation; AID 1457; CHO-M1 cells, IP1 TR-FRET (IP-One), carbachol + lithium; hit rate 0.35% among 210,000; Potency, µM (doses to about 59.4 µM), most hits filed as inhibitors;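 note: IP1 builds up when IMPase is blocked and the TR-FRET signal falls; nearly all actives have a fitted effect of over 50% in size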
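Concentration–response in CHO-M1 cells, lithium-potentiated; 30 min at 37C. IP1 detected by competitive TR-FRET after 10 min lysis at RT. Hill-fitted AC50.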
Numbers stand for hits; . = inactive; ? = inconclusive; / = no result shown; ! = not active in a repeat; [ ] = another dose, or the depositor's remark. Calls come from the whole dose curve; as a rule, active = well fitted curve in the direction sought with a large enough effect; inconclusive = small, poorly fitted or top-dose-only effect, or another doubt; inactive = no such curve, though single readings can be large; an effect the other way counts as inactive or inconclusive.

SMILES | Luc counter | NPSR antag | ERK EGF block | IMPase Li cell
N#CCCN1CCN(C2=NC(=O)C(=C3CCCCC3)S2)CC1 | . | 20µM | / | .
Cc1ccc(-c2nc(NC(=O)CSc3nnc(C)s3)ns2)cc1 | . | . | / | 14µM
CN(C1=C(N2CCOCC2)C(=O)c2ccccc2C1=O)c1ccccc1 | . | . | 11µM | .
CC(C)(C)c1ccc(/C=C/C(=O)c2ccc(NC3=NCCCS3)cc2)cc1 | . | 7.9µM | . | .
CCCCS(=O)(=O)/C=C\C1C2C=CC(C2)C1S(=O)(=O)CCCC (centres undefined) | . | . | / | .
CCCCC(=O)N(Cc1ccc(-c2ccccc2-c2nn[nH]n2)cc1)C(C(=O)O)C(C)C (centres undefined) | . | / | . | .
CNC/C(Cl)=N/S(=O)(=O)c1ccc(C)cc1 | .[7.66 µM] | / | / | .
O=C(O)c1cccc(NC2=C(N3CCOCC3)C(=O)c3ccccc3C2=O)c1 | / | . | . | /
Cc1ccc2nc(SCC(=O)NCc3cccs3)c(C#N)cc2c1 | . | 10µM | / | 13µM
O=C(Nc1nc2ccc(SC(F)F)cc2s1)c1ccc(NS(=O)(=O)c2ccc(F)c(F)c2)cc1 | . | 13µM | . | .
COc1cccc(-c2cncnc2NCc2cccnc2)c1 | / | / | / | .
Cc1cc(C(=O)COC(=O)c2ccccc2Br)c(C)n1CC1CCCO1 (centres undefined) | / | . | . | /
CCOc1ccc2[nH]c3c(N4CCc5ccccc5C4)ncnc3c2c1 | / | ? | 32µM | /
N#CC(c1ccc(Cl)cc1)c1ccc2c(C(F)(F)F)cc(C(F)(F)F)nc2n1 (centres undefined) | . | 6.31µM | / | .
C1COC1 | / | / | / | .
CN1CCCc2cc3c(C(F)(F)F)cc(=O)oc3nc21 | . | . | / | 10µM
CCOc1ccc(-n2nc3ccc(NC(=O)c4ccc5c(c4)OCCO5)cc3n2)cc1 | . | 10µM | ? | .
COc1ccc2c(c1)C(=O)[C@@H](OC(=O)Nc1cc(OC)c(OC)c(OC)c1)[C@H](c1ccc(OC)c(Br)c1)O2 | . | / | . | .
COc1ccc(CNc2ncncc2-c2ccc(N(C)C)cc2)c(OC)c1 | / | / | / | .
COc1ccc(CSc2nc3ccccc3[nH]2)cc1 | 8.9µM | . | / | .
Cc1ccnc(NC(=O)c2ccc3c(c2)OCO3)c1 | 13µM | . | . | .
COc1ccc(N2C=C3C(=O)C(C)(OC(=O)C4CCCC4)C(=O)C=C3C=C2c2ccsc2)cc1 (centres undefined) | .[7.66 µM] | / | / | .
C1CCN(CC[C@@H]2CCCCN2)CC1 | .[7.66 µM] | / | / | .
O=C1NC(=O)c2cc([N+](=O)[O-])ccc21 | / | / | / | .
COc1ccc(-c2nc3cnc(Oc4cccc(Cl)c4)nc3n(CCC#N)c2=O)cc1 | / | / | / | 5µM
SMILES | Luc counter | NPSR antag | ERK EGF block | IMPase Li cell
CCCCNC(=O)C(c1ccc(OCC(=O)OC)c(C(=O)OC)c1)N(Cc1ccccc1)C(=O)CCCCCN1C(=O)NC(c2ccc(-c3ccccc3)cc2)C(C(=O)OCc2ccccc2)=C1C (centres undefined) | . | / | . | .
O=C(C1=C(O)C(=O)N(c2ncccn2)C1c1ccc(Cl)cc1)c1ccco1 (centres undefined) | . | . | / | 13µM
C[C@@H]1CC[C@H]2[C@H](C)C3[C@H](C[C@H]4[C@@H]5CC=C6C[C@@H](O)CC[C@@]6(C)[C@@H]5C[C@@H](O)[C@]34C)N2C1 (some centres undefined) | .[7.66 µM] | / | / | .
COC(=O)c1ccc(C2/C(=C(/O)c3ccc(OC(C)C)cc3)C(=O)C(=O)N2c2cc(C)on2)cc1 (centres undefined) | . | . | / | 10µM
COc1ccc(N=c2oc3cc(O)ccc3cc2C(=O)Nc2ccccn2)cc1OC | . | . | 28µM | .
CSc1nc2ccc(Cl)cc2[nH]1 | . | . | . | .
Cc1ccc2cc(C#N)c(SCC(=O)NNC(=O)Cc3ccccc3)nc2c1 | . | 7.9µM | . | 13µM
N#Cc1nc(-c2cccs2)oc1N1CCOCC1 | . | . | / | 11µM
Cc1[nH]c(N)nc(=S)c1CCC(=O)O | .[7.66 µM] | / | / | .
N#Cc1ccc(CSc2nnc(NC(=O)c3ccc4ncsc4c3)s2)cc1 | . | ? | . | 7.9µM
Cc1nc(N/N=C/c2ccccn2)sc1C | 8.9µM | 4µM | . | .
Clc1ccccc1C(c1ccccc1)(c1ccccc1)n1ccnc1 | . | 5µM | 22µM! | .
CC1=NN2C(=N)/C(=C\c3cc(C)n(-c4cccc(C)c4)c3C)C(=O)N=C2S1 | / | 13µM | . | /
CCCCS(=O)(=O)/C=C\C=C/S(=O)(=O)CCCC | . | 5µM | / | .
O=C(NCc1cccc2ccccc12)[C@H]1C[C@@H]1[C@H](NP(=O)(c1ccccc1)c1ccccc1)c1ccccc1 | . | / | . | .
C[Si](C)(C)C#Cc1ccccc1NC(=S)Nc1ccccc1 | . | / | . | .
Cc1nnc(SCC(=O)Nc2nsc(-c3ccccc3)n2)s1 | . | . | / | .
N#C/C(=N\Nc1cccc([N+](=O)[O-])c1)C(=O)c1ccc(Br)cc1 | . | 6.3µM | . | .
N#Cc1sc2nc(-c3ccccc3)cc(-c3ccco3)c2c1N | . | . | / | .
CCOc1ccc(/C(O)=C2/C(=O)C(=O)N(CCOCCO)C2c2ccc(F)cc2)cc1 (centres undefined) | . | . | / | 11µM
Clc1ccccc1-c1nc(NC2CCNCC2)c2ccccc2n1 | / | / | / | .
Cc1ccc2nc(N3C(=O)C(O)=C(C(=O)c4ccco4)C3c3cccs3)sc2c1 (centres undefined) | . | 7.94µM | / | ?
C/C=C(/C)C#N | / | / | / | .
Cc1csc(NC(=O)c2ccc(N3CCCC3=O)cc2)n1 | 13µM | . | . | .
CC(=O)[C@H]1CC[C@@H]2[C@]1(C)CC=C1[C@@]23C=C[C@]2(C[C@H](O)CC[C@@]12C)[C@H](C(=O)O)[C@@H]3C(=O)O | .[7.66 µM] | / | / | .
SMILES | Luc counter | NPSR antag | ERK EGF block | IMPase Li cell
CC1(C)S[C@@H]2[C@H](NC(=O)[C@@H](N)c3ccc(O)cc3)C(=O)N2[C@H]1C(=O)O | . | / | . | .
O=C(C1=C(O)C(=O)N(Cc2ccco2)C1c1cccs1)c1cccs1 (centres undefined) | . | . | . | .
COC(=O)C(CC(C)C)NC(=O)CSc1nc(-c2ccccc2)c(C#N)c(=O)[nH]1 (centres undefined) | . | . | / | 8.91µM
CCOC(=O)Cc1csc(NC(=O)CSc2nc(-c3ccccc3)c(C#N)c(=O)[nH]2)n1 | . | . | . | .
O=C(/C=C/c1cccnc1)/C=C/c1cccnc1 | / | . | 10µM | /
CCCn1c(C)nc2c(NCC(C)(C)CN(C)C)nc(C)nc21 | . | / | . | .
O=C(Nc1ncc([N+](=O)[O-])s1)c1cccc([N+](=O)[O-])c1 | / | 5µM | . | /
Oc1ccc(Nc2ncnc3scc(-c4ccccc4)c23)cc1 | . | . | 22µM | .
O=c1cc(CCl)[nH]c2nc3ccccc3n12 | / | .[7.67 µM] | . | /
O=C1CCCC2CCCCN12 (centres undefined) | . | / | / | .
Cc1ccc(N=c2oc3cc(O)ccc3cc2C(N)=O)cc1 | / | . | / | /
CC1(CN2CCC(n3c(=O)[nH]c4ccccc43)CC2)OCc2ccccc2-n2cccc21 (centres undefined) | . | / | / | .
COc1ccc(C(=O)Nc2cccc(OC)c2)cc1 | 7.9µM | . | / | .
